# This is a sample that favours compounds with a hit; in the whole collection about 6.6% have one here.
# KB-3-1 tox: kills parental KB-3-1 adenocarcinoma cells | Potency, µM (titrated, usually from 46.1 µM), hits mostly cytotoxic | KB-3-1 viability, CellTiter-Glo ATP luminescence, 72 h | hit rate 1.4% among 400,000; note: % is set by controls: 0 for no effect and ±100 for the full control effect; nearly all actives have a fitted effect of over 60% in size
#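 KB-3-1 parental drug-naive adenocarcinoma cells in DMEM/10% FBS, incubated 72 h at 37 C with pin-transferred compounds across a concentration series. Viability by CellTiter-Glo luminescence; concentration-response curves fitted after normalization.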
# KB-V1 cytotox: KB-V1 MDR subline cytotoxicity | hit rate 3.4% among 400,000 | Potency, µM (titrated, usually from 46.1 µM), hits mostly cytotoxic | KB-V1 MDR cells viability, CellTiter-Glo, 72 h; note: % is set by controls: 0 for no effect and ±100 for the full control effect; nearly all actives have a fitted effect of over 60% in size
#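 Luminescent ATP read-out (CellTiter-Glo, 10 min) measures survival of drug-selected KB-V1 MDR cells after 72 h, 37 degrees C compound exposure. Medium: phenol-red-free DMEM, 10% FBS. Values from fitted concentration-response curves.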
# SW480 rereplic: DNA re-replication induction in SW480 cells. SW480 DNA re-replication, Hoechst DNA content imaging, 48 h. Potency, µM (top dose mostly 46.1 µM), without a hit: at the highest dose re-replication activation, actives largely listed as activators. hit rate 1.8% among 340,000; note: % of control where 0% means no effect; nearly all actives have a fitted effect of over 55% in size
#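 Image-based DNA-content assay: after two days of treatment, nuclei were labelled with the DNA dye Hoechst and imaged, and hits were compounds raising the count of nuclei showing high fluorescence intensity.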
# PTAP TSG101 blk: blocks PTAP/TSG101 interaction to inhibit HIV-1 budding; Q99816; Fluorescence polarization, FITC-PTAP peptide / Tsg101 binding; Potency, µM (highest dose often 115 µM), inactives show top-dose activity change, negative = inhibition, actives largely listed as inhibitors; 340,000 tested, under 10 active; active = well fitted inhibition curve with a large enough effect in the main read-out, with a control signal flat, not every such curve was filed as active; inconclusive = small, poorly fitted or top-dose-only effect, or effect the other way, or a change in a side signal; inactive = no such curve, though single readings can be large or run the other way; note: % of control where 0% means no effect
# Target sequence (Q99816 whole entry, looked up): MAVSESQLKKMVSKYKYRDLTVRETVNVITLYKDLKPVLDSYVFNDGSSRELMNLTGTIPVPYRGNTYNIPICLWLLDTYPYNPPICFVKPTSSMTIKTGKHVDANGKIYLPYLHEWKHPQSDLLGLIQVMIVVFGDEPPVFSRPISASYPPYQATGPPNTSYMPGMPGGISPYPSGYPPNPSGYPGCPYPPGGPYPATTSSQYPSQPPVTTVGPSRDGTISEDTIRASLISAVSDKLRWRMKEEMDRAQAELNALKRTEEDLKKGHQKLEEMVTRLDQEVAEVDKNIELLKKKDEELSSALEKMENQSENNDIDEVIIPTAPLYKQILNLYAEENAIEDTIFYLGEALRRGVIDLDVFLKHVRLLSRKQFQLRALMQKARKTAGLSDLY
#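 Compounds were pin-transferred onto Tsg101 binding domain (10 uM final) in HEPES pH 7.5 buffer, then FITC-PTAP peptide was added at 50 nM final. After 20 min at RT, polarization reported peptide displacement across a qHTS concentration series.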
# MCF10A rerep: induces DNA re-replication in MCF 10a normal breast cells | hit rate 2.9% among 350,000 | MCF 10A DNA re-replication, Hoechst nuclear intensity, 48 h | Potency, µM (doses to about 46.1 µM), for the others: top-dose activity, positive = re-replication, usual class: activators; note: % of control where 0% means no effect; nearly all actives have a fitted effect of over 50% in size
# RGS4 inhibitor: inhibitors of human regulator of G protein signaling 4. hit rate 0.039% among 390,000. P49798. Potency, µM (highest dose often 114 µM), for the others: at the highest dose activity change, negative = inhibition, usual class: inhibitors. Transcreener GDP fluorescence polarization, RGS4-accelerated GTP hydrolysis; note: % is set by controls: 0 for no effect and ±100 for the full control effect; nearly all actives have a fitted effect of over 75% in size
# Target sequence (P49798 whole entry, looked up): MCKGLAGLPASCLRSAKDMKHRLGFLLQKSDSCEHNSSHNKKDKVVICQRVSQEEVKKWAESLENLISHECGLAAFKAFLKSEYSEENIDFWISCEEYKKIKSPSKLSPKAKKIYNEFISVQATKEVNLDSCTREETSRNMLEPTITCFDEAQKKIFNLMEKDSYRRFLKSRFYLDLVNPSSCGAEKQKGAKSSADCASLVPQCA
#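 MLSMR compounds (23 nl, pin-transferred) preincubated 10 min at room temperature with a 500nM (2x) first reagent, then RGS4 at 900nM (2x) plus Transcreener GDP mix added; fluorescence polarization (620/688 nm) read before and after 90 min at 30 °C.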
# * marks the source's active call; other numbers are inactive results; i = inactive; ? = inconclusive; · = no result shown; [ ] = dose if it differs, or a comment. Unless noted, calls come from the whole dose curve; as a rule, active = well fitted curve in the direction sought with a large enough effect; inconclusive = small, poorly fitted or top-dose-only effect, or another doubt; inactive = no such curve, though single readings can be large; an effect the other way counts as inactive or inconclusive. Potency is the fitted concentration of half-maximal effect.
SMILES,KB-3-1 tox,KB-V1 cytotox,SW480 rereplic,PTAP TSG101 blk,MCF10A rerep,RGS4 inhibitor
Cc1ccc2oc(C(=O)Nc3ccc(S(=O)(=O)Nc4nccc(C)n4)cc3)cc(=O)c2c1,i,i,·,·,·,23.6%
Cc1ncc(CO)c2c1Oc1nc(-c3ccccc3)nc(SCC(=O)Nc3cccc(O)c3)c1C2,?,i,?,-5.3%,16.4µM*,-51.6%
CNC1=C(N(C(C)=O)c2ccc(Br)cc2)C(=O)c2ccccc2C1=O,?,?,8.2µM*,-0.6%,0.581µM*,1.0%
CC1CCN(CCCNC(=O)c2coc3nc4ccccc4nc23)CC1,i,i,8.0%,-8.7%,14.6µM*,-3.9%
O=C(Nc1cc(F)ccc1F)C1CCN(C(=O)c2cnn(-c3ccccc3)c2-n2cccc2)CC1,i,?,·,·,·,7.9%
CN(Cc1cccnc1)C(=O)Cc1ccc(NS(=O)(=O)c2cccc(C(F)(F)F)c2)cc1,i,i,-16.4%,-1.9%,?,-0.2%
O=C(c1cc(C2CC2)nn1-c1ccccc1)N1CCN(c2ccccn2)CC1,i,?,0.9%,0.0%,-1.8%,7.9%
Cc1ccc(-c2cnc(SCC(=O)N3CCCc4ccccc43)n2C)cc1,i,i,-5.1%,-4.5%,-3.9%,-4.1%
O=C1c2ccccc2C(=O)N1c1ccc(S(=O)(=O)N2CCOCC2)cc1,?,i,·,·,·,3.5%
CCOc1ccccc1NC(=O)N(C)CCc1c(C)nn(CC)c1C,i,i,·,·,·,-1.3%
CCOCCOC(=O)C1=C(C)Nc2ccc(C)cc2S1,i,13µM*,-0.5%,-9.9%,-2.1%,-50.8%
COc1cc(N=Nc2ccc(Br)cc2)cc(C=O)c1O,?,14.6µM*,·,·,·,·
O=C(Nc1ccc(Cl)c(Cl)c1)Nc1nnc(CSc2ccccc2)s1,?,14.6µM*,?,-2.1%,?,22.8%
CCOc1cc(CN2CCN(c3cccc(C(F)(F)F)c3)CC2)ccc1O,i,16.4µM*,13.0%,1.0%,5.7%,-9.8%
O=C(Nc1ccncc1)Nc1cccc(C(F)(F)F)c1,i,i,24.0%,-4.9%,22.9%,15.0%
COC(=O)[C@@]12C[C@@H](CC(=O)NCc3ccc(C)o3)C(=O)N(Cc3ccccc3)C1=CCC(C)(C)C2,i,18.4µM*,·,·,·,·
CC1=CC2=NC(=O)/C(=C\c3cc(C)n(-c4ccc(F)cc4)c3C)C(=N)N2O1,i,i,?,1.5%,?,6.3%
COc1ccc(-c2cn3cc(Br)cnc3n2)cc1,13µM*,10.3µM*,?,0.4%,-2.3%,40.0%
CC(=O)Nc1ccc(CN2CCN(CC=C(C)C)C(CCO)C2)cc1 (configuration not stated),i,i,0.4%,-4.5%,0.3%,5.3%
CSc1nc(N(C)NC(=O)c2ccccc2)c2ccccc2n1,1.03µM*,1.16µM*,?,-4.2%,1.64µM*,-12.0%
CN(Cc1ccccc1)c1nc2c(c(=O)[nH]c(=O)n2C)n1CCCSc1ncccn1,?,2.59µM*,0.6%,-2.8%,17.6%,42.0%
Cc1ccc2nc(Nc3ccccc3)c(/C=N/O)c(=O)n2c1,i,i,?,-6.2%,?,-19.0%
CN(C)S(=O)(=O)c1cccc(-c2nnc(-c3ccccc3)o2)c1,i,23.1µM*,0.6%,-11.0%,17.4%,-41.4%
O=C(N/N=C\c1cccc(Cl)c1)c1ccc(Cn2cc(Br)c([N+](=O)[O-])n2)o1,?,20.6µM*,?,1.0%,?,-17.5%
O=c1c(Cl)cc(Cl)nn1-c1ccccc1,?,?,?,-2.3%,5.8µM*,13.3%
SMILES,KB-3-1 tox,KB-V1 cytotox,SW480 rereplic,PTAP TSG101 blk,MCF10A rerep,RGS4 inhibitor
CC1(C)CC(=O)C2=C(C1)NC1=C(C(=O)c3ccccc31)C2c1ccc(Cl)cc1 (configuration not stated),?,14.6µM*,3.2%,-0.8%,?,-52.2%
Oc1ccccc1/C=N/Nc1cc(N2CCCC2)nc(N2CCCC2)n1,?,i,?,3.7%,18.4µM*,-25.1%
FC(F)(F)c1ccc(Oc2ccc3c(C(F)(F)F)cc(C(F)(F)F)nc3n2)cc1,i,i,2.4%,-3.0%,9.5%,25.0%
Cc1nn(-c2ccccc2)c(C)c1NC(=O)COc1ccc2ccccc2c1,?,14.6µM*,0.6%,-5.1%,?,9.3%
C[n+]1ccn(CC(=O)c2cccs2)c1,i,i,12.9%,-1.4%,0.9%,35.5%
C/C(=N/Nc1cc(-c2ccccc2)nc(-c2ccccc2)n1)c1ccc(O)cc1,?,18.4µM*,-2.3%,-4.3%,18.4µM*,-6.2%
CCCc1cc2c(c(NC(C)=O)n1)c(=O)oc1ccccc12,i,13µM*,-3.9%,0.9%,-1.6%,?
O=S(=O)(c1cccs1)N1CCN(CC(O)COc2cccc(Br)c2)CC1 (configuration not stated),?,14.6µM*,?,3.8%,14.0%,-21.8%
CCOC(=O)c1sc2nc(CC(=O)OC)nc(NCCN(CC)CC)c2c1C,i,9.2µM*,1.7%,-3.1%,5.5%,-11.3%
O=C(CCc1ccccc1)NCc1nc2cccnc2n1Cc1ccc(F)cc1,·,·,·,·,·,16.0%
Nc1c(C(=O)Nc2ccc(Cl)c(C(F)(F)F)c2)sc2nc(-c3ccncc3)ccc12,·,·,·,·,·,2.9%
Cc1ccc(-n2[nH]c(C)c(C=Nc3ccc4[nH]c(=O)[nH]c4c3)c2=O)cc1C,?,?,?,-19.6%,?,-11.9%
CCNC(=S)N(Cc1ccccc1)Cc1nc2ccccc2c(=O)[nH]1,i,20.6µM*,-38.4%,-2.1%,-0.6%,-22.7%
Cc1ccc(O)c(C(=O)CC(=O)c2ccc(Cl)cc2)c1,?,i,?,-2.8%,?,10.5%
O=C(CCCn1c(=S)[nH]c2cc3c(cc2c1=O)OCO3)N1CCN(c2ccc(F)cc2)CC1,i,i,-0.9%,-2.8%,1.1%,-18.0%
O=C(NC(=S)Nc1cccc(C(F)(F)F)c1)c1csnn1,i,i,6.51µM*,-0.5%,29.2%,-40.2%
O=[N+]([O-])c1ccc(N/N=C\c2cccn2-c2ccccc2)nc1,?,?,?,1.1%,14.6µM*,2.8%
COCCNC(=O)CSc1cn(CC(=O)N2CCCCCC2)c2ccccc12,·,·,·,·,·,15.5%
CC1CC=CC2C1C(=O)N(Cc1ccccc1)C2c1ccc(C(F)(F)F)cc1 (configuration not stated),·,·,·,·,·,-18.4%
Cc1ccc(N(CC(O)Cn2c3ccccc3c3ccccc32)S(=O)(=O)c2ccc(F)cc2)cc1 (configuration not stated),·,·,·,·,·,13.1%

# Assay outcomes deposited in PubChem BioAssay by National Center for Advancing Translational Sciences (NCATS).
